The list is not random: actives were taken first. Their share in the collection is about 19%.
Pf growth 96h: Primary qHTS for delayed death inhibitors of the malarial parasite plastid, 96 hour incubation; 6.9% of 320,000 active; AID 504834, 2011; P. falciparum luciferase reporter growth, 96 h; Potency, µM (titrated, usually from 28.7 µM), hits mostly inhibitors
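Infected RBCs, 2% Hct / 0.05% parasitemia final; luciferase-reporter P. falciparum; cpd 96 h, 37 C, 5% CO2; luciferase detection reagent; luminescence.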
Pf growth 48h: Primary qHTS for delayed death inhibitors of the malarial parasite plastid, 48 hour incubation. Potency, µM (top dose mostly 28.7 µM), usual class: inhibitors. P. falciparum luciferase growth in erythrocytes, 48 h. 5.9% of 310,000 active
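Cell-based growth assay: transgenic P. falciparum expressing firefly luciferase, cultured in red cells within RPMI 1640 containing 0.5% w/v Albumax, 24 mM bicarbonate and gentamycin. A drop in luciferase activity indicates inhibition.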
Cycloheximide cs: Cycloheximide Counterscreen for Small Molecule Inhibitors of Shiga Toxin. cell reporter, cycloheximide protein synthesis inhibition counterscreen. max response, %. 12% of 300,000 active; in the data active means max response mostly above about 13%, no sharp cut-off; inactive means mostly below about 14%; further: read at 38.3 µM for the half of the compounds with a filed dose
LASV entry inh: qHTS for Inhibitors of binding or entry into cells for Lassa Virus; AID 540256, 2011; 1.2% of 300,000 active; Lassa virus pseudotype entry inhibition, cell reporter; Potency, µM (series often up to 37.9 µM), hits mostly inhibitors; calls by dose curve; tested in HEK293 cells; further: nearly all actives have a fitted effect of over 50% in size
MARV entry inh: qHTS for inhibitors of binding or entry into cells for Marburg Virus | Marburg virus pseudotyped entry inhibition, cell reporter | Potency, µM (titrated, usually from 37.8 µM), hits mostly inhibitors | 1.8% of 300,000 active; calls by dose curve; tested in HEK293 cells
Shiga toxin inh: A qHTS for Small Molecule Inhibitors of Shiga Toxin. 9.2% of 290,000 active. AID 2315, 2010. inhibition, % at 38.7 µM. Vero cells, Shiga toxin protein synthesis inhibition reporter; in the data active means inhibition mostly above about 28%, no sharp cut-off; inactive means mostly below about 43%
Of the large screens only hits and unclear results are named; the others gave an inactive call. Unless noted, the call rests on the fitted dose curve; in most records, active means well fitted inhibition curve with a large enough effect; inconclusive means small, poorly fitted or top-dose-only effect, or another doubt; inactive means no such curve, though single readings can be large or run the other way.

Cc1ccc(NC(=O)C2CCCN2S(=O)(=O)c2ccc(-c3ccc(=O)[nH]n3)s2)c(C)c1 (stereo not given)	Pf growth 96h inconclusive, Pf growth 48h inconclusive
Oc1ccc(CNc2ccc(C(F)(F)F)cc2Cl)c2cccnc12	Pf growth 96h 3.3µM, Pf growth 48h 1.7µM (no result: Cycloheximide cs, LASV entry inh, MARV entry inh, Shiga toxin inh)
Nc1ccccc1C(=O)NC12CC3CC(CC(C3)C1)C2	Pf growth 96h inconclusive (no result: LASV entry inh, MARV entry inh)
Cc1nn2c(-c3cccc(NC(=O)c4ccco4)c3)nnc2c2ccccc12	Pf growth 48h 9.3µM, Cycloheximide cs 22
COc1ccc(CSc2nc3ccncc3n2CC(=O)Nc2ccc(C)c(F)c2)cc1	none (no result: Pf growth 96h, Pf growth 48h, Cycloheximide cs, Shiga toxin inh)
O=C(NCc1ccccc1)c1c[nH]c2ccc(S(=O)(=O)Nc3ccc4c(c3)OCCO4)cc2c1=O	Pf growth 96h 15µM, Pf growth 48h inconclusive, Shiga toxin inh 49
CN(C)c1ccc(CN2CCCCCC2)cc1	none (no result: Pf growth 48h)
C=C(C)COc1ccc(-c2[nH]ncc2-c2ccc(OC)cc2)c(O)c1	Pf growth 96h inconclusive, Pf growth 48h inconclusive (no result: LASV entry inh, MARV entry inh)
O=C(COc1ccccc1-c1ccccc1)N/N=C/c1cccc2ccccc12	Pf growth 96h 9.3µM, Pf growth 48h inconclusive, LASV entry inh inconclusive, MARV entry inh inconclusive
Clc1ccc(N=c2ssnc2Cl)cc1	Pf growth 96h inconclusive, Shiga toxin inh 40
CCOc1ccccc1N(CC(=O)NCCSCc1ccco1)S(=O)(=O)c1ccccc1	Pf growth 48h 8.3µM, LASV entry inh inconclusive, MARV entry inh inconclusive
COc1ccc2c(c1)/C(=C\c1cccc(/C=C3/C(=O)Nc4ccc(OC)cc43)n1)C(=O)N2	LASV entry inh 2.82µM, MARV entry inh 1.58µM (no result: Pf growth 96h, Pf growth 48h, Cycloheximide cs, Shiga toxin inh)
Cc1csc2ncc(C(=O)Nc3ccon3)c(=O)n12	Pf growth 96h 2.6µM
Cc1ccc(-n2c(=O)c3c(cnn3C)n(CC(=O)Nc3cccc(Cl)c3)c2=O)cc1	none (no result: Pf growth 96h, Pf growth 48h, Cycloheximide cs, Shiga toxin inh)
CCN1CCN(c2ncc(C(=O)Nc3cc(Cl)ccc3OC)c3ccccc23)CC1	Pf growth 48h inconclusive, LASV entry inh inconclusive, MARV entry inh 2µM
O=C(NCCc1ccccc1)C(=O)c1cn(CC(=O)N2CCCC2)c2ccccc12	Cycloheximide cs 19, LASV entry inh inconclusive
Cc1cccc(CSc2nnc(-c3ccco3)o2)c1	Pf growth 96h inconclusive, Cycloheximide cs 32, Shiga toxin inh 89 (no result: LASV entry inh, MARV entry inh)
c1ccc(-c2csc3ncnc(NCC4COc5ccccc5O4)c23)cc1 (stereo not given)	Pf growth 96h inconclusive, Pf growth 48h inconclusive, LASV entry inh inconclusive, MARV entry inh 2.24µM
O=C1N/C(=N\N=C\c2ccc3ncccc3c2)SC1Cc1ccc(SC(F)F)cc1 (stereo not given)	LASV entry inh inconclusive (no result: Pf growth 96h)
CCn1c(SCC(=O)c2ccccc2)nnc1-c1ccoc1C	Cycloheximide cs 21, MARV entry inh inconclusive, Shiga toxin inh 50
COc1cccc(OCc2cc(C(=O)N3CCN(C4CCCC4)CC3)no2)c1	Pf growth 96h inconclusive
O=C(NN/C(=N/S(=O)(=O)c1ccc(Cl)cc1)c1ccccc1)c1cccc(Cl)c1	Cycloheximide cs 31, Shiga toxin inh 81 (no result: LASV entry inh)
CC(=O)N1CCN(CC(=O)Nc2ccc(Cl)c(S(=O)(=O)N(C)C)c2)CC1	MARV entry inh inconclusive
Cc1ccccc1C(=O)Nc1ccc(C(=O)N/N=C/c2ccc(O)cc2)cc1	LASV entry inh inconclusive, MARV entry inh inconclusive
COc1ccc(/C=N/Nc2nccnc2Cl)cc1	Cycloheximide cs 36, LASV entry inh 8.2µM, MARV entry inh inconclusive (no result: Pf growth 48h)
O=C(c1nc2n(n1)C(c1ccc(Cl)cc1)C=C(c1ccccc1)N2)N1CCOCC1 (stereo not given)	Pf growth 48h 4.1µM, LASV entry inh inconclusive
CCCCCCC(O)(c1ccc(OC)cc1)C(CN1CCOCC1)c1ccccc1 (stereo not given)	Pf growth 96h 10.4µM, Pf growth 48h 1.85µM, LASV entry inh inconclusive, MARV entry inh inconclusive
O=C(O)c1cccc(NC(=O)c2cccc(S(=O)(=O)N3CCc4ccccc43)c2)c1	none
CC(C)(C)c1ccc(NC(=O)COC(=O)C2=COCCO2)cc1	Cycloheximide cs 21 (no result: Pf growth 48h)
Cc1cccc(C)c1NC(=O)C[n+]1cc(-c2ccccc2)n2c1CCC2	Pf growth 96h 11.7µM, Pf growth 48h inconclusive
CCCCCCN(C(=O)CCCCCN1C(=O)NC(c2ccc(-c3ccccc3)cc2)C(C(=O)OCc2ccccc2)=C1C)C(C(=O)NCCCC)c1cccc(C(=O)OC)c1 (stereo not given)	Pf growth 96h 1.7µM, Pf growth 48h 1.9µM (no result: LASV entry inh, MARV entry inh)
O=[N+]([O-])c1ccccc1CN1CCN(Cc2c[nH]c3ccccc23)CC1	Pf growth 96h inconclusive, LASV entry inh inconclusive, MARV entry inh inconclusive
CC(=O)NC1(C(F)(F)F)NC(=O)N(C2CCCCC2)C1=O (stereo not given)	Pf growth 48h inconclusive
O=C(COc1ccc([N+](=O)[O-])cc1)N/N=C/c1cc([N+](=O)[O-])ccc1N1CCOCC1	LASV entry inh inconclusive
Cc1ccc(NC(=O)CN2C(=O)COc3ccc(S(=O)(=O)N4CCCCCC4)cc32)cc1C	none (no result: Pf growth 96h, Pf growth 48h, Cycloheximide cs, MARV entry inh, Shiga toxin inh)
COc1cccc(CN2CCN(S(=O)(=O)c3ccc(Br)cc3)CC2)c1	none (no result: Pf growth 96h)
O=C(O)C1CC=CCC1C(=O)Nc1cccnc1 (stereo not given)	Pf growth 48h 9.3µM
C=CCn1c(=NC(=O)c2cccs2)sc2cccc(OC)c21	Pf growth 96h inconclusive, Pf growth 48h inconclusive, Cycloheximide cs 28.2, Shiga toxin inh 52.8
Fc1ccc(N=c2ssnc2Cl)c(F)c1	Pf growth 48h inconclusive, Cycloheximide cs 19
CCN(CC)Cc1nc2c(c(=O)[nH]1)C1(CCCC1)Cc1ccccc1-2	Pf growth 96h 12µM, Pf growth 48h inconclusive, MARV entry inh inconclusive
CCN(CC)CCOC(=O)c1ccc(N/C=C(/C#N)c2nc(-c3ccc4c(c3)OCO4)cs2)cc1	Pf growth 96h 1.3µM, Pf growth 48h 1µM, Cycloheximide cs 31, MARV entry inh inconclusive
C[C@H]1Cc2c(-c3ccccc3)nc3c(c2CO1)CN(C(=O)Cc1cccs1)CC3	none (no result: Pf growth 96h, Pf growth 48h, Cycloheximide cs, LASV entry inh, Shiga toxin inh)
O=C(Nc1ccccc1Cl)c1ccn[nH]1	Cycloheximide cs 20, LASV entry inh inconclusive
Cc1nc2ccc(N)cc2s1	none (no result: LASV entry inh, MARV entry inh)
CCOc1cc(/C=N/Nc2nc(Nc3ccccc3)nc(N3CCCCC3)n2)ccc1OCC(=O)O	none
O=C(C1=C[C@H](c2csc3ccccc23)C[C@H](OCc2ccc(CO)cc2)O1)N1CCN(Cc2ccccc2)CC1	Pf growth 96h 9.28µM, Pf growth 48h inconclusive (no result: LASV entry inh, MARV entry inh)
Cc1nc(C)c(-c2ccc(SCc3ccccc3F)nn2)s1	Cycloheximide cs 32.5, Shiga toxin inh 118.7 (no result: LASV entry inh, MARV entry inh)
O=[N+]([O-])c1ccc(Oc2cccc3cccnc23)c(Cl)c1	MARV entry inh inconclusive

High-throughput results from PubChem BioAssay.
